Consider 30 compounds from PubChem BioAssay (NCATS).

“And” between values parts separate entries of the source, which are not always exact repeats. Identical values can stand only once. Inconclusive results are not listed. A number with no mark means an inactive call. The source made the active and inactive calls. The call rests on the fitted dose curve; in most records, active means well fitted curve in the direction sought with a large enough effect; inconclusive means small, poorly fitted or top-dose-only effect, or another doubt; inactive means no such curve, though single readings can be large; an effect the other way counts as inactive or inconclusive.

The nature of the first assay: qHTS of pediatric cancer cell lines to identify multiple opportunities for drug repurposing: Primary screen for Rh18 cells (AID 1347102). Further: on the % scale 0 is the no-effect control and ±100 the full control effect; nearly all actives have a fitted effect of over 65% in size. The following applies: Rh18 rhabdomyosarcoma viability, CellTiter-Glo luminescence, 48 h; series mostly up to 46 µM; activity change, negative = cytotoxic: at the top concentration. A digest of the protocol:
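Viability after 48 h compound treatment at 37C, 500-1,000 cells/well, read as ATP luminescence with CellTiter-Glo. Primary screens used 11-point (MIPE, 0.78 nM-46 µM) or 8-point (NPC, 0.59 nM-46 µM) final concentrations; follow-up screens used 11-point dilutions.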
(In general: qHTS replaces the single test concentration by a dilution series.)
As to `COc1c(O)cc2c(c1O)[C@@H]1O[C@H](CO)[C@@H](O)[C@H](O)[C@H]1OC2=O`, the “activity change, negative = cytotoxic” value is -3.58%.
As to `c1ccc2[nH]c(-c3cscn3)nc2c1`, the Potency result was “inactive”.
Same read-out and setting: the result for `O=C(NCCO[N+](=O)[O-])c1cccnc1` reads “inactive”.

The nature of another assay: qHTS of pediatric cancer cell lines to identify multiple opportunities for drug repurposing: Primary screen for OHS-50 cells (AID 1347103). Further: nearly all actives have a fitted effect of over 40% in size. Further: potency means the concentration at half of the fitted maximal effect.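 On activity change, negative = cytotoxic: plate controls were DMSO neutral control for no effect and bortezomib positive control for full effect.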 The following applies: OHS-50 osteosarcoma viability, CellTiter-Glo luminescence, 48 h; series mostly up to 57.3 µM; activity change, negative = cytotoxic: at the top concentration. The method in brief: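 Cells (500-1,000/well) rested 5 h, then received compounds for 48 h; metabolically active cells were measured by CellTiter-Glo luminescence. Final concentrations spanned up to 46 µM (MIPE, 11-point) or 0.59 nM-46 µM (NPC, 8-point) in primary screens, 11-point in follow-ups.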
`CCCOc1ccc2nc(NC(=O)OC)[nH]c2c1`: the Potency was 61.7 nM (active) and 13.7 nM (active).
For the compound `Cc1ncc([N+](=O)[O-])n1CC(C)O` (stereo not drawn), the Potency entry is “inactive”.
`O=c1oc2cc(O)ccc2s1`: the “activity change, negative = cytotoxic” value is -7.46%.
Still for that read-out and setting: the result for `CCOC(=O)C1=C[C@@H](OC(CC)CC)[C@H](NC(C)=O)[C@@H](N)C1` reads -2.6%; that for `CN(C)C(=O)[C@H](O)[C@H](Cc1ccccc1)NC(=O)c1cc2cc(Cl)ccc2[nH]1`, 90.5%.
Still for that read-out and setting: the result for `Cc1cc(O)c2c(c1)C(=O)c1cc(O)cc(O)c1C2=O` reads -7.99%.
Consider `N=C(N=C(N)N)N1CCOCC1`, for which the Potency entry is “inactive”.
The same measure, in the same setting: the result for `Nc1nc(N)c(N=O)c(OCC2CCCCC2)n1` reads 15.3 µM (active).
Regarding `CCC(C)(Oc1ccc(C2(c3ccc(OC(C)(CC)C(=O)O)cc3)CCCCC2)cc1)C(=O)O` (stereo not drawn), the “activity change, negative = cytotoxic” value is 14.6%.
On to `Cc1nc(-c2ccc(OCC(C)C)c(C#N)c2)sc1C(=O)O`, for which the Potency result is “inactive”.
Same read-out and setting: then `C=C(c1ccc(C(=O)O)cc1)c1cc2c(cc1C)C(C)(C)CCC2(C)C`, with 3.89 µM (active); and `S=c1nc[nH]c2nc[nH]c12`, with 2.19 µM (active) and 3.06 µM (active); and `CN(C)[C@@H](CCOc1cccc2ccccc12)c1ccccc1`, with 15.5 µM (active) and 21.7 µM (active).
For the compound `Cc1ccc(Nc2nccc(N(C)c3ccc4c(C)n(C)nc4c3)n2)cc1S(N)(=O)=O`, the Potency was 5.5 µM (active).
Take `C[C@H](Cn1cnc2c(N)ncnc21)OCP(=O)(O)O`: the “activity change, negative = cytotoxic” value is 23.1%.
For `O=C(NC(Cc1cc(=O)[nH]c2ccccc12)C(=O)O)c1ccc(Cl)cc1` (stereo not drawn), the Potency result was “inactive”.
For `O=Nc1c(-c2c(O)[nH]c3cc(Br)ccc23)[nH]c2ccccc12`, the Potency is 19.3 µM (active).
On to `COc1cc2c(N3CCN(C(=O)Nc4ccc(OC(C)C)cc4)CC3)ncnc2cc1OCCCN1CCCCC1`, for which the Potency is 27.3 µM (active) and 19.5 µM (active).
With `CCOC(=O)C(C)Oc1cccc2c(=O)n(CC(=O)Nc3ccc4c(c3)OCCO4)ccc12` (stereo not drawn), the “activity change, negative = cytotoxic” value is -5.66%.
Turning to `CC[C@]1(O)C[C@H]2CN(CCc3c([nH]c4ccccc34)[C@@](C(=O)OC)(c3cc4c(cc3OC)N(C=O)[C@H]3[C@@](O)(C(=O)OC)[C@H](OC(C)=O)[C@]5(CC)C=CCN6CC[C@]43[C@@H]65)C2)C1`, the Potency is 12.2 nM (active) and 12.3 nM (active).
Turning to `CNC[C@H](O)c1ccc(O)c(O)c1`, the “activity change, negative = cytotoxic” value was -10% [at 19.7 µM].
Still for that read-out and setting: the result for `O=C(CS(=O)Cc1ccco1)NCC=CCOc1cc(CN2CCCCC2)ccn1` (stereo not drawn) reads 8.44%; that for `O=C(O)c1cccc(-c2noc(-c3ccccc3F)n2)c1`, 5.08%.
Take `Cc1cccc(CN2CCN(C(c3ccccc3)c3ccc(Cl)cc3)CC2)c1` (stereo not drawn): the Potency is 24.6 µM (active) and 24.3 µM (active).
Same read-out and setting: then `O=C(O)CCNC(=O)c1ccc(N=Nc2ccc(O)c(C(=O)O)c2)cc1`, with “inactive”.
In the case of `COc1cc2c(cc1OC)C1CC(=O)C(CC(C)C)CN1CC2` (stereo not drawn), the “activity change, negative = cytotoxic” value is 5.29%.
For the compound `Nc1nc(Cl)nc2c1ncn2[C@H]1C[C@H](O)[C@@H](CO)O1`, the Potency is 15.3 µM (active).
As for `COc1c(O)cc2c(c1O)[C@@H]1O[C@H](CO)[C@@H](O)[C@H](O)[C@H]1OC2=O`, the “activity change, negative = cytotoxic” value was -5.01%.
With `c1ccc2[nH]c(-c3cscn3)nc2c1`, the Potency entry is “inactive”.
For `O=C(NCCO[N+](=O)[O-])c1cccnc1`, the Potency entry is “inactive”.
